Assay results as given in PubChem BioAssay (Tox21).
Unmarked numbers belong to inactive results. Records with an inconclusive call do not appear. Entries that show only a call come without a potency. Activity calls are given as the source filed them. Unless noted, calls follow the shape of the dose curve; as a rule, active = well fitted curve in the direction sought with a large enough effect in the repeat runs; inconclusive = weak or mixed curves; inactive = no such curve, though single readings can be large; an effect the other way counts as inactive or inconclusive.

Assays:
[1] = molecular target: Progesterone receptor (Homo sapiens) (UniProt P06401); experiment: qHTS assay to identify small molecule agonists of the progesterone receptor (PR) signaling pathway (AID 1346784; calls by dose curve; also: nearly all actives have a fitted effect of over 30% in size)
How it was run: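 Reporter assay, GripTite PR-UAS-bla HEK 293T cells: 16 hr exposure to DMSO-dissolved compounds at 37C, 5% CO2, in steroid-depleted (2% charcoal-stripped FBS) medium; beta-lactamase measured by FRET fluorescence.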

[2] = molecular target: Progesterone receptor (Homo sapiens) (UniProt P06401); experiment: qHTS assay to identify small molecule antagonists of the progesterone receptor (PR) signaling pathway (AID 1346795; active = well fitted inhibition curve with a large enough effect in the signal ratio in the repeat runs, not every such curve was filed as active; the % refers to the signal ratio; also: potency is read from the fitted curve at half-maximal effect)
How it was run: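 Stimulus R5020 at 1 nM final; cells HEK293T PR-UAS-bla; medium with 2% charcoal-stripped FBS; compound exposure 16 hr at 37C, 5% CO2; detection by FRET beta-lactamase substrate, 2 hr, room temperature.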

[3] = qHTS assay to identify small molecule antagonists of the progesterone receptor (PR) signaling pathway - cell viability counter screen (AID 1346798); also: series mostly up to about 92 µM; nearly all actives have a fitted effect of over 50% in size
How it was run: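 In the same plates used for the beta-lactamase readout, cell viability of compound- and R5020-treated PR-UAS-bla HEK293T cells (16 hr, 37C) was assessed by CellTiter-Glo luminescence.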

[4] = qHTS assay to identify small molecule agonists of the progesterone receptor (PR) signaling pathway - cell viability counter screen (AID 1346799; calls by dose curve; also: nearly all actives have a fitted effect of over 45% in size)
How it was run: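 Multiplexed viability read: CellTiter-Glo luminescence, 30 min RT, following LiveBLAzer FRET measurement on PR-UAS-bla HEK293T cells exposed to compounds 16 hr.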

[5] = qHTS assay to identify small molecule antagonists of the TGF-beta/Smad signaling pathway - cell viability counter screen (AID 1346824); also: nearly all actives have a fitted effect of over 50% in size
How it was run: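 SBE-bla HEK 293T cells were plated overnight at 37 C, then given compounds in DMSO plus TGF-beta1 (added as 0.25 ng/mL solution) for 5 hr. After the bla read, CellTiter-Glo was added to the same wells and luminescence read after 30 min at room temperature.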

[6] = qHTS assay to identify small molecule agonists of the TGF-beta/Smad signaling pathway - cell viability counter screen (AID 1346829); also: top concentration of the series differs between compounds; nearly all actives have a fitted effect of over 45% in size
How it was run: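 After overnight seating at 37 C and 5% CO2, reporter cells got compounds for 5 hr and FRET substrate for 2 hr; cell viability then came from CellTiter-Glo luminescence.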

[7] = molecular target: Thyrotropin-releasing hormone receptor (Homo sapiens) (UniProt P34981); experiment: qHTS assay to identify small molecule antagonists of the thyrotropin-releasing hormone receptor (TRHR) signaling pathway (AID 1346877; active = well fitted inhibition curve with a large enough effect in the repeat runs, not every such curve was filed as active; also: series mostly up to about 51 µM)
How it was run: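 TRHR-expressing HEK293 cells loaded with calcium dye for 2 h at 37 C; compounds pre-incubated 5 min at room temperature before TRH challenge at 1 nM final. Intracellular calcium fluorescence read kinetically for 3 min; 15 concentrations in triplicate.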

[8] = molecular target: Thyrotropin-releasing hormone receptor (Homo sapiens) (UniProt P34981); experiment: qHTS assay to identify small molecule agonists of the thyrotropin-releasing hormone receptor (TRHR) signaling pathway (AID 1346891; calls by dose curve; also: series mostly up to about 58 µM)
How it was run: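 Readout was intracellular calcium fluorescence in TRHR-Hek293 cells. Cells were incubated 18 h, dye-loaded 2 h at 37 °C, and treated with compound in agonist mode.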

[9] = Caspase-3/7 induction in HepG2 cells by small molecules, qHTS assay (AID 1346978); also: nearly all actives have a fitted effect of over 15% in size
How it was run: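 Wild-type HepG2 cells (2,000/well) were settled 5 h at 37 C, 5% CO2, then exposed to compounds in DMSO for 17 h. Caspase-3/7 activity was read by luminescence 30 min after adding Caspase-Glo 3/7 reagent at room temperature.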

[10] = Caspase-3/7 induction in CHO-K1 cells by small molecules, qHTS assay (AID 1346980); also: nearly all actives have a fitted effect of over 15% in size
How it was run: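 Wild-type cells were seeded at 1,500 per well and settled 5 hr at 37 C, 5% CO2, then exposed to DMSO-dissolved compounds for 17 hr. Caspase-Glo 3/7 reagent was added, and luminescence was read after 30min at room temperature.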

[11] = Caspase-3/7 induction in HepG2 cells by small molecules, qHTS cell viability counter screen (AID 1346981); also: series mostly up to about 92 µM; nearly all actives have a fitted effect of over 30% in size
How it was run: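 Wild-type HepG2 cells, 2,000/well, settled 5 hr at 37 C, 5% CO2 before compound addition. Viability read by CellTiter-Fluor fluorescence, reagent added after 16 hr compound exposure, then 1 hr at 37C, in the same wells as the caspase read.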

[12] = molecular target: Nuclear receptor subfamily 1 group I member 2 (Homo sapiens) (UniProt O75469); experiment: Human pregnane X receptor (PXR) small molecule agonists, qHTS assay (AID 1346982); also: nearly all actives have a fitted effect of over 35% in size; also: potency is read from the fitted curve at half-maximal effect
How it was run: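 PXR-Luc HepG2 reporter cells (CYP3A4-driven luciferase) in 5% charcoal-stripped FBS medium, plated 5 h before compound addition, then treated 24 h at 37C. Luciferase read by ONE-Glo luminescence after 30 min at room temperature.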

[13] = molecular target: Cytochrome P450 2D6 (Homo sapiens) (UniProt P10635); experiment: Cytochrome P450 Family 2 Subfamily D Member 6 (CYP2D6) small molecule antagonists: luciferase reporter qHTS assay (AID 1671196); also: nearly all actives have a fitted effect of over 50% in size; also: potency is read from the fitted curve at half-maximal effect; as to activity change, negative = inhibition: series mostly up to about 120 µM
How it was run: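 Cell-free P450-Glo system: CYP2D6 with proluciferin substrate was pre-incubated with compound for 10 min, then reacted with NADPH regeneration for 1 h at room temperature. Luciferin product was detected after 20 min, and data were reported as relative luminescence units.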

[14] = molecular target: Cytochrome P450 2C19 (Homo sapiens) (UniProt P33261); experiment: Cytochrome P450 Family 2 Subfamily C Member 19 (CYP2C19) small molecule antagonists: luciferase reporter qHTS assay (AID 1671197); also: nearly all actives have a fitted effect of over 65% in size; also: potency is read from the fitted curve at half-maximal effect; as to activity change, negative = inhibition: series mostly up to about 120 µM
How it was run: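 Inhibition of CYP2C19 was scored from loss of luminescence in a P450-Glo proluciferin substrate assay, NADPH-started and run 1 h at 37C, with ketoconazole as positive control.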

[15] = qHTS assay to identify small molecule agonists of the TGF-beta/Smad signaling pathway (AID 1346859; active = well fitted activation curve with a large enough effect in the signal ratio in the repeat runs, not every such curve was filed as active; the % refers to the signal ratio; also: series mostly up to about 77 µM)
How it was run: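 Screening used HEK 293T SBE-bla cells at 4,000/well. Test agents: 5 hr, 37 C. Detection: FRET substrate, 2 hr RT, then excitation 405 nm with emissions at 460 and 530 nm.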

[16] = Human pregnane X receptor (PXR) small molecule agonists, qHTS cell viability counter screen (AID 1346977); also: nearly all actives have a fitted effect of over 50% in size
How it was run: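 In each well, the PXR reporter HepG2 line was checked for viability: CellTiter-Fluor reagent added 23hr post-dosing, fluorescence read after 1hr incubation at 37C.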

[17] = Caspase-3/7 induction in CHO-K1 cells by small molecules, qHTS cell viability counter screen (AID 1346979); also: nearly all actives have a fitted effect of over 35% in size
How it was run: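 Following a 5hr settling period, CHO-K1 cells at 1,500 per well received DMSO-dissolved compounds. Cell viability was quantified 16hr later by CellTiter-Fluor fluorescence, measured after 1hr with reagent at 37C.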

Cytochrome P450 2D6 (Homo sapiens), sequence (P10635 whole entry, looked up): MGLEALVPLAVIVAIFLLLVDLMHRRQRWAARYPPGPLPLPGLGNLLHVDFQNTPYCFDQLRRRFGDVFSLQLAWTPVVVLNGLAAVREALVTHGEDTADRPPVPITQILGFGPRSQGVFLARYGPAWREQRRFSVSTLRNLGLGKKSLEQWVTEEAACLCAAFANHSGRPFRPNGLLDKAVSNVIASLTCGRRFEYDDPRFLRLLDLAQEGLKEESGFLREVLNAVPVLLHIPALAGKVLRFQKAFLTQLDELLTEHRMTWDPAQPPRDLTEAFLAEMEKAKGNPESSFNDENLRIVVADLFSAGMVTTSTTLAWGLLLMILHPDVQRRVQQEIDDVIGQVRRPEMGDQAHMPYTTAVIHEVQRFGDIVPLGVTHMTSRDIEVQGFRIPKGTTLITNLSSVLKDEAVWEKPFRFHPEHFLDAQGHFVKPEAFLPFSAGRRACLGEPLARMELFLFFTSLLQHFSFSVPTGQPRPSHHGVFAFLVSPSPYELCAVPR
Progesterone receptor (Homo sapiens), sequence (P06401 whole entry, looked up): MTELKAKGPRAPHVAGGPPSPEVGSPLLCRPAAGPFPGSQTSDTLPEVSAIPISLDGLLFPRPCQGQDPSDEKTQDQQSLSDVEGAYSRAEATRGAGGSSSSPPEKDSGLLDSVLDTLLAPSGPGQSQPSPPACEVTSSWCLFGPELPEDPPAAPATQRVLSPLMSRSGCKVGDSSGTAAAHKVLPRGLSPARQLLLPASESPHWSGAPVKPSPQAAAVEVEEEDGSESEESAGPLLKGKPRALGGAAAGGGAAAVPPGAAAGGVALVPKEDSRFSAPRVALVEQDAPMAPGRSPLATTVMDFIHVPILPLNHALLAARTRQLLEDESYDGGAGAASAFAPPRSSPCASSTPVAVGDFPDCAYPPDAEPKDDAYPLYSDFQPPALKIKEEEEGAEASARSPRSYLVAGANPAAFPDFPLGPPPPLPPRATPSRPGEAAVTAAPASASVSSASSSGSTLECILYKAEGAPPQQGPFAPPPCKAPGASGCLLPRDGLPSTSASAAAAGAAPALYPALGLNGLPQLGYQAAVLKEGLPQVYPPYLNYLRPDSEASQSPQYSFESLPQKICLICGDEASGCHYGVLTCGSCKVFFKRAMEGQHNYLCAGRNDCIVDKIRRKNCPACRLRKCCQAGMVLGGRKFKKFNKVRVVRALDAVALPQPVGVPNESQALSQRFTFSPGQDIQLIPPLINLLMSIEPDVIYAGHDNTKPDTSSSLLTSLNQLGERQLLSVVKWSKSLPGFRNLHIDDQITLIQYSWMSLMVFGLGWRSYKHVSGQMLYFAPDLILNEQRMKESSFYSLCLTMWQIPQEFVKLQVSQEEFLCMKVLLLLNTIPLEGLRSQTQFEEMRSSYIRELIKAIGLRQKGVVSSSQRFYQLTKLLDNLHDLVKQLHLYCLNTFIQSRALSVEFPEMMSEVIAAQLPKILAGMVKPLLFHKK
Nuclear receptor subfamily 1 group I member 2 (Homo sapiens), sequence (O75469 whole entry, looked up): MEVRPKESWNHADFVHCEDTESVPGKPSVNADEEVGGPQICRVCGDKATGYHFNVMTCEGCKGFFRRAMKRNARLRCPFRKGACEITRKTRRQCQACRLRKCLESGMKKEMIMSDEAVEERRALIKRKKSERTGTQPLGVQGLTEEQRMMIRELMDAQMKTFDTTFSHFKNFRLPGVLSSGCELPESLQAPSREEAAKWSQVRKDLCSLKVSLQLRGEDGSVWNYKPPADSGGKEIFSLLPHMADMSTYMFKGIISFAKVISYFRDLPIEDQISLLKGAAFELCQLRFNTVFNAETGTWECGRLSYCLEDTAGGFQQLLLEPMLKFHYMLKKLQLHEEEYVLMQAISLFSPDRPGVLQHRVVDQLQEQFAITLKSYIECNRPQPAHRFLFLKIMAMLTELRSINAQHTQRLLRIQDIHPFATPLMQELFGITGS
Cytochrome P450 2C19 (Homo sapiens), sequence (P33261 whole entry, looked up): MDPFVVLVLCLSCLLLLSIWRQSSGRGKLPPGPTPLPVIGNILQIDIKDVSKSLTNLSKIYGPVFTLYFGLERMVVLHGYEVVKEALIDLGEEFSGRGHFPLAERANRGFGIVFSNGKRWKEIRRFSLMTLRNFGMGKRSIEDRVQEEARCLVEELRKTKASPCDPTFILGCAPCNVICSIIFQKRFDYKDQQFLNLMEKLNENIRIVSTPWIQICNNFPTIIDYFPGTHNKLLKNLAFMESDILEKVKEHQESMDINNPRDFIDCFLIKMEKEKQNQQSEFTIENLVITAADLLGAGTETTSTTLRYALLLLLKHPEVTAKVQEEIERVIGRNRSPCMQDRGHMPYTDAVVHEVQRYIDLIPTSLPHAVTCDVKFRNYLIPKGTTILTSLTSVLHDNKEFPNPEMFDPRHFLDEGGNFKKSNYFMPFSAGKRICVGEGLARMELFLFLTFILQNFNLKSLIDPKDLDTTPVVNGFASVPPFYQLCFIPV
Thyrotropin-releasing hormone receptor (Homo sapiens), sequence (P34981 whole entry, looked up): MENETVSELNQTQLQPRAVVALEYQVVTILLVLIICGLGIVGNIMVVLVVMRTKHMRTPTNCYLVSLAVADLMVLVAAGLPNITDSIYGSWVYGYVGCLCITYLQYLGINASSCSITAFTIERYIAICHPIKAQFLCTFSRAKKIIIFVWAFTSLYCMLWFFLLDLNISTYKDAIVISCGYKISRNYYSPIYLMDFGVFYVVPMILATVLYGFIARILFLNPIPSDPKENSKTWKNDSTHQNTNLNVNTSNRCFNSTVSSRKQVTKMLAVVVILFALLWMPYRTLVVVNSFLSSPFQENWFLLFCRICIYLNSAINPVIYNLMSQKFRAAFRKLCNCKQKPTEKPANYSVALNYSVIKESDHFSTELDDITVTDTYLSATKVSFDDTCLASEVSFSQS

With `CCC1=C(C)CN(C(=O)NCCc2ccc(S(=O)(=O)NC(=O)NC3CCC(C)CC3)cc2)C1=O` (centres undefined) the Potency [1] was “inactive”, the Potency [2] was “inactive” and the Potency [3] was “inactive”. The Potency [4] was “inactive”, the outcome [5] was “inactive” and the outcome [6] was “inactive”. The outcome [7] was “inactive”, the outcome [8] was “inactive” and the Potency [9] was “inactive”. For the same molecule, the Potency [10] was “inactive”, the Potency [11] was “inactive” and the Potency [12] was “inactive”. For the same molecule, the Potency [13] was “inactive” and the Potency [14] was “inactive”.

With `CC(C)(C)N` the Potency [1] was “inactive”, the Potency [2] was “inactive” and the Potency [3] was “inactive”. For the same molecule, the Potency [4] was “inactive”, the outcome [5] was “inactive” and the outcome [6] was “inactive”. For the same molecule, the outcome [15] was “inactive”, the Potency [16] was “inactive” and the Potency [9] was “inactive”. The Potency [17] was “inactive”, the Potency [10] was “inactive” and the Potency [12] was “inactive”. The Potency [13] was “inactive” and the Potency [14] was “inactive”.

For `CCC(C)CCCC(C)(C)O` (centres undefined), the Potency [1] was “inactive”, the Potency [2] was “inactive” and the Potency [3] was “inactive”. The Potency [4] was “inactive”, the outcome [5] was “inactive” and the outcome [6] was “inactive”. The outcome [15] was “inactive”, the outcome [7] was “inactive” and the outcome [8] was “inactive”. The Potency [10] was “inactive”, the Potency [11] was “inactive” and the Potency [12] was “inactive”. For the same molecule, the Potency [14] was “inactive”.

With `Cc1c(Cl)cccc1[N+](=O)[O-]` the Potency [1] was “inactive”, the Potency [2] was “inactive” and the Potency [3] was “inactive”. For the same molecule, the Potency [4] was “inactive”, the outcome [5] was “inactive” and the outcome [6] was “inactive”. For the same molecule, the outcome [7] was “inactive”, the outcome [8] was “inactive” and the Potency [16] was “inactive”. For the same molecule, the Potency [9] was “inactive”, the Potency [17] was “inactive” and the Potency [11] was “inactive”. The Potency [12] was “inactive”, the Potency [13] was “inactive” and the Potency [14] was “inactive”.

`O=C(O)c1ccc2c(c1)nc(C(=O)NC1CCN(C3CC3)CC1)n2Cc1cc(-c2ccc(Cl)s2)on1` gave an activation [1] of 1.53% [at 19 µM], an activity change, negative = inhibition [2] of -15.4% [at 18.9 µM] and an activity change, negative = cytotoxicity [3] of -14.4% [at 18.9 µM]. For the same molecule, the activity change, negative = cytotoxicity [4] was -20.4% [at 19 µM], the viability change, negative = cytotoxic [5] was 0.205% [at 15.8 µM] and the activity change, negative = cytotoxicity [6] was 20.2% [at 15.8 µM]. For the same molecule, the activity, negative = inhibition [7] was 0.0336% [at 10.5 µM], the activation [8] was 2.01% [at 11.8 µM] and the activity change, negative = cytotoxicity [16] was 17.8% [at 19 µM]. The caspase activation [9] was -0.956% [at 19 µM], the caspase-3/7 activation [10] was 9.35% [at 19 µM] and the activation [12] was -32.3% [at 19 µM]. The activity change, negative = inhibition [13] was -3.64% [at 23.6 µM] and the activity change, negative = inhibition [14] was 14.2% [at 23.6 µM].

With `Oc1ccc(CCNCCCCCCNCCc2ccccc2)cc1O` the Potency [1] was “inactive”, the Potency [2] was “inactive” and the Potency [3] was “inactive”. The Potency [4] was “inactive”, the outcome [5] was “inactive” and the outcome [6] was “inactive”. For the same molecule, the outcome [15] was “inactive”, the outcome [7] was “inactive” and the outcome [8] was “inactive”. The Potency [9] was “inactive”, the Potency [10] was “inactive” and the Potency [11] was “inactive”. The Potency [12] was “inactive” and the Potency [13] was 15.5 µM (active).

In the case of `NC(=O)c1ccccc1`, the Potency [1] is reported as “inactive”, the Potency [2] is reported as “inactive” and the Potency [3] is reported as “inactive”. The Potency [4] was “inactive”, the outcome [5] was “inactive” and the outcome [6] was “inactive”. The outcome [7] was “inactive”, the outcome [8] was “inactive” and the Potency [16] was “inactive”. For the same molecule, the Potency [9] was “inactive”, the Potency [11] was “inactive” and the Potency [12] was “inactive”. For the same molecule, the Potency [13] was “inactive” and the Potency [14] was “inactive”.

For `CC(C)(C(=O)O)c1ccc(C(O)CCCN2CCC(C(O)(c3ccccc3)c3ccccc3)CC2)cc1` (centres undefined), the Potency [1] was “inactive”, the Potency [2] was “inactive” and the Potency [3] was “inactive”. For the same molecule, the Potency [4] was “inactive”, the outcome [5] was “inactive” and the outcome [6] was “inactive”. The outcome [7] was “inactive”, the outcome [8] was “inactive” and the Potency [16] was “inactive”. The Potency [17] was “inactive”, the Potency [10] was “inactive” and the Potency [11] was “inactive”. The Potency [12] was “inactive”.

With `COc1ccc(C(=O)Nc2ccccc2)cc1[N+](=O)[O-]` the Potency [1] was “inactive”, the Potency [2] was 54.9 µM (active) and the Potency [3] was “inactive”. For the same molecule, the Potency [4] was “inactive”, the outcome [5] was “inactive” and the outcome [6] was “inactive”. For the same molecule, the outcome [7] was “inactive”, the outcome [8] was “inactive” and the Potency [9] was “inactive”. For the same molecule, the Potency [10] was “inactive”, the Potency [11] was “inactive” and the Potency [12] was 30.9 µM (active). For the same molecule, the Potency [13] was 40.2 µM (active) and the Potency [14] was 35.9 µM (active).

With `CCC[Si](OC)(OC)OC` the Potency [1] was “inactive”, the Potency [2] was “inactive” and the Potency [3] was “inactive”. The Potency [4] was “inactive”, the outcome [5] was “inactive” and the outcome [6] was “inactive”. The outcome [15] was “inactive”, the outcome [7] was “inactive” and the outcome [8] was “inactive”. For the same molecule, the Potency [9] was “inactive”, the Potency [17] was “inactive” and the Potency [11] was “inactive”. For the same molecule, the Potency [12] was “inactive” and the Potency [14] was 71 µM (active).
